The supplement of paper PMC8728848
Shown is part of a subset that was picked to be rich in the strongest signals.

Tests used:
Experiment in all cases: glycan array binding signal (z-score within array); higher = stronger binding
Conditions in all cases: glycan notation: IUPAC condensed, linker removed
Fuc(a1-2)Gal(b1-3)GlcNAc = target: Fuc(a1-2)Gal(b1-3)GlcNAc
Procedure, shortened: (§1)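 Glycan array binding is given as a within-array Z-score, which can be read as non-binding when negative. The arrays, 3228 of them, came from the Consortium for Functional Glycomics database and were retained only where the protein sequence was available. Z-scores were averaged across arrays of the same protein sequence at different concentrations or buffers and across linkers.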

[1] = target: Fuc(a1-2)Gal(b1-3)GlcNAc(b1-3)[Gal(b1-4)GlcNAc(b1-6)]Gal(b1-4)Glc
Procedure, shortened: as §1

[2] = target: Fuc(a1-2)Gal(b1-3)[Fuc(a1-4)]GlcNAc
Procedure, shortened: as §1

[3] = target: Fuc(a1-2)Gal(b1-3)[Fuc(a1-4)]GlcNAc(b1-2)Man(a1-3)[Fuc(a1-2)Gal(b1-3)[Fuc(a1-4)]GlcNAc(b1-2)Man(a1-6)]Man(b1-4)GlcNAc(b1-4)[Fuc(a1-6)]GlcNAc(b1-4)[Fuc(a1-6)]GlcNAc
Procedure, shortened: as §1

[4] = target: Fuc(a1-2)Gal(b1-3)[Fuc(a1-4)]GlcNAc(b1-3)[Fuc(a1-3)[Gal(b1-4)]GlcNAc(b1-6)]Gal(b1-4)Glc
Procedure, shortened: as §1

[5] = target: Fuc(a1-2)Gal(b1-4)GlcNAc(b1-2)Man
Procedure, shortened: as §1

[6] = target: Fuc(a1-2)Gal(b1-4)GlcNAc(b1-3)Gal(b1-4)GlcNAc(b1-2)Man(a1-3)[Fuc(a1-2)Gal(b1-4)GlcNAc(b1-3)Gal(b1-4)GlcNAc(b1-2)Man(a1-6)]Man(b1-4)GlcNAc(b1-4)GlcNAc
Procedure, shortened: as §1

[7] = target: Fuc(a1-2)[Gal(a1-3)]Gal(b1-4)GlcNAc(b1-3)GalNAc
Procedure, shortened: as §1

[8] = target: Fuc(a1-2)[GalNAc(a1-3)]Gal
Procedure, shortened: as §1

[9] = target: Fuc(a1-2)[GalNAc(a1-3)]Gal(b1-3)GalNAc(a1-3)[Fuc(a1-2)]Gal(b1-4)GlcNAc
Procedure, shortened: as §1

[10] = target: Fuc(a1-2)[GalNAc(a1-3)]Gal(b1-3)GlcNAc
Procedure, shortened: as §1

[11] = target: Fuc(a1-2)[GalNAc(a1-3)]Gal(b1-3)GlcNAc(b1-3)GalNAc
Procedure, shortened: as §1

[12] = target: Fuc(a1-2)[GalNAc(a1-3)]Gal(b1-4)[Fuc(a1-3)]GlcNAc(b1-3)GalNAc
Procedure, shortened: as §1

[13] = target: Fuc(a1-3)[Gal3S(b1-4)]GlcNAc
Procedure, shortened: as §1

[14] = target: Gal(a1-4)Gal(b1-3)GlcNAc(b1-2)Man(a1-3)[Gal(a1-4)Gal(b1-3)GlcNAc(b1-2)Man(a1-6)]Man(b1-4)GlcNAc(b1-4)GlcNAc
Procedure, shortened: as §1

[15] = target: Gal(b1-3)GlcNAc(b1-3)Gal(b1-4)GlcNAc(b1-2)Man(a1-3)[Gal(b1-3)GlcNAc(b1-3)Gal(b1-4)GlcNAc(b1-2)Man(a1-6)]Man(b1-4)GlcNAc(b1-4)GlcNAc
Procedure, shortened: as §1

[16] = target: Gal(b1-3)[Fuc(a1-4)]GlcNAc(b1-6)GalNAc
Procedure, shortened: as §1

[17] = target: Gal(b1-4)GalNAc(a1-3)[Fuc(a1-2)]Gal(b1-4)GlcNAc
Procedure, shortened: as §1

[18] = target: Gal(b1-4)GlcNAc(b1-2)[Gal(b1-4)GlcNAc(b1-6)]Man(a1-6)[Gal(b1-4)GlcNAc(b1-2)Man(a1-3)]Man(b1-4)GlcNAc(b1-4)[Fuc(a1-6)]GlcNAc
Procedure, shortened: as §1

[19] = target: Gal(b1-4)GlcNAc(b1-3)Gal(b1-4)GlcNAc(b1-2)Man(a1-3)[Gal(b1-4)GlcNAc(b1-3)Gal(b1-4)GlcNAc(b1-2)Man(a1-6)]Man(b1-4)GlcNAc(b1-4)[Fuc(a1-6)]GlcNAc
Procedure, shortened: as §1

[20] = target: Gal(b1-4)GlcNAc(b1-3)Gal(b1-4)GlcNAc(b1-3)Gal(b1-4)GlcNAc(b1-2)Man(a1-3)[Gal(b1-4)GlcNAc(b1-3)Gal(b1-4)GlcNAc(b1-3)Gal(b1-4)GlcNAc(b1-2)Man(a1-6)]Man(b1-4)GlcNAc(b1-4)[Fuc(a1-6)]GlcNAc
Procedure, shortened: as §1

[21] = target: Gal(b1-4)GlcNAc(b1-3)Gal(b1-4)GlcNAc(b1-3)Gal(b1-4)GlcNAc(b1-3)Gal(b1-4)GlcNAc(b1-2)Man(a1-3)[Gal(b1-4)GlcNAc(b1-3)Gal(b1-4)GlcNAc(b1-3)Gal(b1-4)GlcNAc(b1-3)Gal(b1-4)GlcNAc(b1-2)Man(a1-6)]Man(b1-4)GlcNAc(b1-4)[Fuc(a1-6)]GlcNAc
Procedure, shortened: as §1

[22] = target: Gal(b1-4)GlcNAc(b1-3)Gal(b1-4)GlcNAc(b1-3)Gal(b1-4)GlcNAc(b1-3)Gal(b1-4)GlcNAc(b1-3)Gal(b1-4)GlcNAc(b1-2)Man(a1-3)[Gal(b1-4)GlcNAc(b1-3)Gal(b1-4)GlcNAc(b1-3)Gal(b1-4)GlcNAc(b1-3)Gal(b1-4)GlcNAc(b1-3)Gal(b1-4)GlcNAc(b1-2)Man(a1-6)]Man(b1-4)GlcNAc(b1-4)GlcNAc
Procedure, shortened: as §1

B1: SJCP1084 (Schistosoma japonicum) (protein)
chain: MRIINLVIISTALLLINLLQTKSQANGEDTKNGTPDDPGLTKSTELKVEVQALLKDKKTNMRVKWNENLLDNTKPEYHNLRDEACELLLQIVRSVVPLSQDDGECKDVTFTKYVVGTKDGAVNVKLTITFKDSVAINQKPMDLKLKLENDFKNLQSESTLKATKPTFTVKVEKRLIPISKPQTTPPTTAKNDASKENVGDIGGEDSTVPTAAPATAASANEEKDEGDKDNKDSQHPNVLTSNVNDRNLIIALVALMILAIGVALTAAVKQR
In the case of B1, the “glycan array binding signal (z-score)” value (Fuc(a1-2)Gal(b1-3)GlcNAc) is reported as 0.181, the “glycan array binding signal (z-score)” value [1] is reported as -0.827 and the “glycan array binding signal (z-score)” value [2] is reported as 0.425. The “glycan array binding signal (z-score)” value [3] was -0.159, the “glycan array binding signal (z-score)” value [4] was -0.831 and the “glycan array binding signal (z-score)” value [5] was 1.24. For the same binder, the “glycan array binding signal (z-score)” value [6] was 4.99, the “glycan array binding signal (z-score)” value [7] was -0.455 and the “glycan array binding signal (z-score)” value [8] was 0.405. The “glycan array binding signal (z-score)” value [9] was -0.717, the “glycan array binding signal (z-score)” value [10] was 0.643 and the “glycan array binding signal (z-score)” value [11] was 2.68. For the same binder, the “glycan array binding signal (z-score)” value [12] was -0.545, the “glycan array binding signal (z-score)” value [13] was -1.01 and the “glycan array binding signal (z-score)” value [14] was 3.06. For the same binder, the “glycan array binding signal (z-score)” value [15] was 0.617, the “glycan array binding signal (z-score)” value [16] was -0.381 and the “glycan array binding signal (z-score)” value [17] was -0.495. The “glycan array binding signal (z-score)” value [18] was 2.77, the “glycan array binding signal (z-score)” value [19] was 4.14 and the “glycan array binding signal (z-score)” value [20] was 3.35. For the same binder, the “glycan array binding signal (z-score)” value [21] was 3.73 and the “glycan array binding signal (z-score)” value [22] was 4.37.
